# PubChem BioAssay (Tox21)
# Results filed as inconclusive are left out. Entries that show only a call come without a potency. Values without a mark were called inactive. Calls of active or inactive are those of the source. Calls follow the shape of the dose curve; as a rule, active = well fitted curve in the direction sought with a large enough effect in the repeat runs; inconclusive = weak or mixed curves; inactive = no such curve, though single readings can be large; an effect the other way counts as inactive or inconclusive.
# Assay: Caspase-3/7 induction in HepG2 cells by small molecules, qHTS assay (AID 1346978); also: nearly all actives have a fitted effect of over 15% in size
# Details: HepG2 caspase-3/7 activation, Caspase-Glo luminescence, 17 h; series mostly up to 92.4 µM
# How it was run: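 Wild-type HepG2 cells (2,000/well) were settled 5 h at 37 C, 5% CO2, then exposed to compounds in DMSO for 17 h. Caspase-3/7 activity was read by luminescence 30 min after adding Caspase-Glo 3/7 reagent at room temperature.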
Structure (SMILES),Potency,caspase activation
CCO[Si](CCC1CCC2OC2C1)(OCC)OCC (stereo not given),inactive,–
CC(=O)c1ccccc1O,inactive,–
O=Cc1cccc([N+](=O)[O-])c1,inactive,–
COc1ccc2c(c1)c(CC(=O)OCC(=O)O)c(C)n2C(=O)c1ccc(Cl)cc1,inactive,–
CCCCCCCCS(=O)(=O)Cl,inactive,–
Cc1c(O)cccc1O,inactive,–
Nc1c2c(nc3ccccc13)CCCC2O (stereo not given),inactive,–
COC(=O)c1c(Cl)c(Cl)c(C(=O)OC)c(Cl)c1Cl,inactive,–
CC/C=C\CC/C=C/C(OCC)OCC,inactive,–
CCCN(CCC)CCc1cccc2c1CC(=O)N2,inactive,–
C[C@H](NC(CCc1ccccc1)C(=O)O)C(=O)N1CCC[C@H]1C(=O)O (stereo not given in full),inactive,–
CC(=O)CC(C)(C)C1CCCCC1,inactive,–
NC(=O)c1ccc([N+](=O)[O-])cc1,inactive,–
C=CCCCCCCCCC=O,inactive,–
COC(=O)c1cc(C(=O)OC)cc(S(=O)(=O)O)c1,inactive,–
CCc1ccc(O)c(OC)c1,inactive,–
CO[C@]12C[C@@H](COC(=O)c3cncc(Br)c3)CN(C)[C@@H]1Cc1cn(C)c3cccc2c13,inactive,–
CS(=O)(=O)O,inactive,–

Structure (SMILES),Potency,caspase activation
COC(=O)NN,inactive,–
Nc1c[n+](N2CCOCC2)no1,inactive,–
CC(=O)OCC(=O)[C@@]1(O)CC[C@H]2[C@@H]3CCC4=CC(=O)CC[C@]4(C)[C@H]3C(=O)C[C@@]21C,inactive,–
CCCCCCCCCCCCCC=O,–,-1.41% [at 8.39 µM]
OC1CCCCC1c1ccccc1 (stereo not given),inactive,–
O=C(O)CCCl,inactive,–
C/C=C(\C)C#N,inactive,–
CC(C)(O)C(=O)c1ccccc1,inactive,–
C=COCC1CCC(CO)CC1 (stereo not given),inactive,–
C=C1CC[C@H]2C[C@@H]1C2(C)C,inactive,–
OCCOc1ccc(OCCO)cc1,inactive,–
COC(=O)CCSCCC(=O)OC,inactive,–
O=[N+]([O-])c1ccc(F)cc1F,inactive,–
CC(=O)Nc1ccc(S(N)(=O)=O)cc1,inactive,–
N=C(N)c1ccc(OCCCOc2ccc(C(=N)N)cc2)cc1,inactive,–
O=C(O)c1ccccc1OP(=O)(O)O,inactive,–
CN1N=C(C(N)=O)CCC1=O,inactive,–

# Assay: Caspase-3/7 induction in CHO-K1 cells by small molecules, qHTS cell viability counter screen (AID 1346979); also: nearly all actives have a fitted effect of over 35% in size
# Details: CellTiter-Fluor fluorescence, 17 h; series mostly up to 42.5 µM
# How it was run: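 Viability readout by fluorescence (CellTiter-Fluor) on wild-type CHO-K1 cells exposed for 16hr at 37C and 5% CO2 to compounds delivered in DMSO; reagent incubated 1hr before reading.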
Structure (SMILES),Potency,"activity change, negative = cytotoxicity"
CCO[Si](CCC1CCC2OC2C1)(OCC)OCC (stereo not given),inactive,–
CC(=O)c1ccccc1O,inactive,–
O=Cc1cccc([N+](=O)[O-])c1,inactive,–
COc1ccc2c(c1)c(CC(=O)OCC(=O)O)c(C)n2C(=O)c1ccc(Cl)cc1,inactive,–
CCCCCCCCS(=O)(=O)Cl,inactive,–
Cc1c(O)cccc1O,inactive,–
Nc1c2c(nc3ccccc13)CCCC2O (stereo not given),inactive,–
COC(=O)c1c(Cl)c(Cl)c(C(=O)OC)c(Cl)c1Cl,inactive,–
CC/C=C\CC/C=C/C(OCC)OCC,inactive,–
CCCN(CCC)CCc1cccc2c1CC(=O)N2,inactive,–
C[C@H](NC(CCc1ccccc1)C(=O)O)C(=O)N1CCC[C@H]1C(=O)O (stereo not given in full),inactive,–
CC(=O)CC(C)(C)C1CCCCC1,inactive,–
NC(=O)c1ccc([N+](=O)[O-])cc1,inactive,–
C=CCCCCCCCCC=O,inactive,–
COC(=O)c1cc(C(=O)OC)cc(S(=O)(=O)O)c1,inactive,–
CCc1ccc(O)c(OC)c1,inactive,–
CO[C@]12C[C@@H](COC(=O)c3cncc(Br)c3)CN(C)[C@@H]1Cc1cn(C)c3cccc2c13,inactive,–
CS(=O)(=O)O,inactive,–

Structure (SMILES),Potency,"activity change, negative = cytotoxicity"
COC(=O)NN,inactive,–
Nc1c[n+](N2CCOCC2)no1,inactive,–
CC(=O)OCC(=O)[C@@]1(O)CC[C@H]2[C@@H]3CCC4=CC(=O)CC[C@]4(C)[C@H]3C(=O)C[C@@]21C,inactive,–
CCCCCCCCCCCCCC=O,–,0.0836% [at 8.39 µM]
OC1CCCCC1c1ccccc1 (stereo not given),inactive,–
O=C(O)CCCl,inactive,–
C/C=C(\C)C#N,inactive,–
CC(C)(O)C(=O)c1ccccc1,inactive,–
C=COCC1CCC(CO)CC1 (stereo not given),inactive,–
C=C1CC[C@H]2C[C@@H]1C2(C)C,inactive,–
OCCOc1ccc(OCCO)cc1,inactive,–
COC(=O)CCSCCC(=O)OC,inactive,–
O=[N+]([O-])c1ccc(F)cc1F,inactive,–
CC(=O)Nc1ccc(S(N)(=O)=O)cc1,inactive,–
N=C(N)c1ccc(OCCCOc2ccc(C(=N)N)cc2)cc1,inactive,–
O=C(O)c1ccccc1OP(=O)(O)O,inactive,–
CN1N=C(C(N)=O)CCC1=O,inactive,–
